About 83,000 compounds went through this panel and 20% of them were active in at least one assay; those are over-represented in the sample as a whole.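 Assay: single dose, 48 h. Readout: percent growth (0 = no net growth; negative = cell death). Active: <10.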 A number with no mark means an inactive call. The source made the active and inactive calls.

For this assay, the system named is HL-60(TB) leukemia. The assay can be described thus: NCI-60 one-dose screen, 48 h (100 = growth as untreated, 0 = no growth, -100 = all killed). The following applies: 10 µM unless noted.
With `CC(C)(C)OC(=O)CN1CCc2c(sc3ncnc(N/N=C/c4ccccc4Br)c23)C1`, the growth is 92.1%. The same measure for `Cc1ccc2nc(-c3ccc(N(C)C)c(Br)c3)cn2c1`: 36.8%.

Regarding `O=C1/C(=C/c2ccc(F)cc2)CN(C(=O)C(Cl)Cl)C/C1=C\c1ccc(F)cc1`, the growth is -34% (active). As to `CC[C@@H](C)/C=C(C)/C=C/C(=O)c1c(O)c(-c2ccc(O)cc2)cn(OC2CC(=O)CCC(C)OC(=O)CC2O)c1=O` (stereo not given in full), the growth was -10.1% (active). For the compound `COc1cc(CNCCCN2C(=O)c3ccc4c5c(ccc(c35)C2=O)C(=O)N(CCCNCc2cc(OC)c(OC)c(OC)c2)C4=O)cc(OC)c1OC`, the growth is -35.8% (active).

Consider `COCCNc1ccc2c3c(cccc13)C(=O)N(CCN(C)C)C2=O`, for which the growth was -17% (active). The same measure for `Cc1nc(-c2ccccc2)cc2c(O)c(C(=O)N/N=C/Cc3ccccc3)[nH]c(=O)c12`: 76.8%.

As for `CN(C)c1ccc(-c2cc(-c3ccc(Nc4nc(Nc5ccccc5)nc(Nc5ccc(Cl)cc5)n4)cc3)nc(N)n2)cc1`, the growth is 56.3%. In the case of `COc1ccc2[nH]cc(/C=C3/C(=O)Nc4ccc(Cl)cc43)c2c1`, the growth is 53.4%. The same measure for `O=C(O)c1cc2ccccc2s1`: 112%. On to `CCCCCCCCCCCCCCCC(=O)OC[C@@]1(O)C[C@@]23CC[C@@H]4C(C)(C)[C@H](O)CC[C@@]4(C)[C@@H]2CC[C@H]1C3`, for which the growth is 101%. Next, `NCC(=O)CCC(=O)O`: 132%; `Cc1ccc(C2CC(c3ccc(Nc4nc(NCCO)nc(Nc5ccc(Cl)cc5)n4)cc3)=NN2c2cc(Cl)cc(Cl)c2)cc1` (stereo not given): 100%. The same measure for `N#CC(C#N)N=Nc1cc(Cl)ccc1Cl`: 85.2%; for `CC(=O)NC(N)=S`: 70.8%; for `CC(=O)Nc1nc(C)c(C(=O)N/N=C/c2cccs2)s1`: 130%.

Turning to `C=C1C(=O)O[C@H]2[C@H]1CC/C(COC(=O)c1cccc3ccccc13)=C\CC[C@@]1(C)O[C@@H]21`, the growth was -47.2% (active).

On to `CCOc1cccc(/C=N/NC(=O)c2ccccc2Nc2ccnc(C(F)(F)F)c2)c1O`, for which the growth is -4.47% (active). Take `COc1cccc(N=CNc2cccc(OC)c2)c1`: the growth was 96.7%.

For the compound `O=S(=O)(NCCCNc1nccc(-c2c(-c3cccc(O)c3)nc3occn23)n1)c1ccc(Cl)cc1`, the growth is 56.1%.

Consider `CC(C)(C)OC(=O)NCc1cccc(N=C=S)c1`, for which the growth was -24% (active). Turning to `CCCCCCCCCCCCCCCC(=O)O[C@@H]1[C@@H](O)[C@@H](O)C([C@H](NC(=O)[C@@H]2C[C@@H](CCC)CN2C)[C@H](C)Cl)O[C@@H]1SC` (stereo not given in full), the growth was 98.6%.

For the compound `O=Nc1ccc(O)c2ccccc12`, the growth was -3.12% (active).

With `COc1ccc(/C(C#N)=C/c2nc3c(N4CCOCC4)nc(Cl)nc3n2C)cc1OC`, the growth was -28% (active). Take `Cc1c(C(=O)NCCC(=O)NO)sc2ncnc(Nc3ccc(F)c(Cl)c3)c12`: the growth was 103%.

`COc1ccc(-c2[nH][nH]c(=O)c2-c2nc3ccccc3s2)cc1`: the growth is 99.5%. Regarding `COc1cc(Nc2cc(O)c3c(=O)cc(-c4ccccc4)oc3c2)cc(OC)c1`, the growth was -35.7% (active). Next, `O=C(Nc1ccc(OCc2nnc(-c3ccccc3)o2)c(F)c1)Nc1ccc(Cl)c(C(F)(F)F)c1`: -19.7% (active); `C/C(=C\c1cc(Cl)ccc1OCC(=O)O)[N+](=O)[O-]`: 52.5%; `CC(=O)N(N=O)c1ccc([N+](=O)[O-])cc1Cl`: 55.7%.

Consider `CCCCCCCC/C=C\CCCCCCCC(=O)Oc1cccc2cccnc12`, for which the growth was 83.9%. For `COC(=O)[C@]12CC[C@@H](C)[C@H](C)[C@@H]1C1=CC[C@@H]3[C@@]4(C)C(C#N)=CC(C)=C4CC[C@@]3(C)[C@]1(C)CC2`, the growth was -19.3% (active).

Turning to `COc1ccc(O)c(N=Nc2nccs2)c1`, the growth was -22.5% (active). Next, `CC(=O)c1cc(C(=O)c2ccc3c(c2)Sc2ccccc2N3)n2ccccc12`: 14.3%; `COc1ccc(-c2cc(-c3ccc(Nc4nc(Nc5ccc(Cl)cc5)nc(Nc5ccc(Cl)cc5)n4)cc3)no2)cc1`: -43.5% (active). As for `COc1ccc2c(c1)C(=O)CC(c1ccccc1OC)O2` (stereo not given), the growth is 88.2%. The same measure for `COc1cc2c(cc1OC)-c1c(oc3c4c(ccc3c1=O)OC(C)(C)C=C4)CO2`: 46.4%; for `Cc1nc2sc(C(=O)Nc3cccc4ccccc34)c(N)c2cc1C(C)O` (stereo not given): -24.1% (active). Next, `Cc1nc2nc(SCC(=O)O)[nH]c2c(=O)[nH]1`: 94.7%; `CCN(CC)CCN1C(=O)c2c(c(C)c3c(oc4cc(O)ccc43)c2C)C1=O`: -50.6% (active).

The values are drawn from PubChem BioAssay (NCI).
